Screening results from PubChem BioAssay.
Compounds with a hit are over-represented: about 5.7% of the library has one in this group of screens.
DRD3 agonist: agonists of human D3 dopamine receptor. AID 652048. max activation, %. P35462. hit rate 0.58% among 410,000. D3R DiscoveRx beta-arrestin cells, luminescence, 90 min; in the data active = max activation above about 30%; note: 0% is about no effect
Target sequence (P35462 whole entry, looked up): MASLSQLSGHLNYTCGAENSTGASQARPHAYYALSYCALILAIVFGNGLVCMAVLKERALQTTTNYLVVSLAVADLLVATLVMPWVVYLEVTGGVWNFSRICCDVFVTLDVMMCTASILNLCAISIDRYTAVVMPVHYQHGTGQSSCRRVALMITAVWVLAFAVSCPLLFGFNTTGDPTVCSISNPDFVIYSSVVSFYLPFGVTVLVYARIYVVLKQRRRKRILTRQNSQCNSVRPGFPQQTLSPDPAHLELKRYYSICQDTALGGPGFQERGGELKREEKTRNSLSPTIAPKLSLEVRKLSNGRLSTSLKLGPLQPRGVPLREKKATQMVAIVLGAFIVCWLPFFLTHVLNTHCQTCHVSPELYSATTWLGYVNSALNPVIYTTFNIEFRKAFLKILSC
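Cells at 1500/well, incubated overnight, then treated with pinned compounds (dopamine as control) for 90 min at 37 degrees C. DiscoveRx reagent added for 30 - 60 minutes at room temperature; luminescence read.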
GLP-1R agonist: agonists of human GLP-1 receptor; P43220; HEK293 GLP-1R CRE-luciferase, luminescence, 4-6 h; cells express a hypersensitive GLP-1R form; Potency, µM (series often up to 45.6 µM), inactives show top-dose activation, actives largely listed as activators; hit rate 0.007% among 380,000; AID 624172; note: potency is the fitted concentration of half-maximal effect; % of control where 0% means no effect
GLP1R inv ag: inverse agonists of human GLP-1 receptor; AID 624417; HEK293 GLP-1R CRE-luciferase, luminescence, 24 h; GLP-1R form is constitutively active; Potency, µM (series often up to 38.3 µM), without a hit: at the top dose activity change, negative = inhibition, usual class: inhibitors; hit rate 1.6% among 410,000; note: potency is the fitted concentration of half-maximal effect; % is set by controls: 0 for no effect and ±100 for the full control effect; nearly all actives have a fitted effect of over 55% in size
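GLP-1R inverse agonism mode: basal reporter luminescence in engineered HEK293 cells measured after one day of compound exposure at 37 deg C, with a 12 min room-temperature detection step.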
D3 antag: blocks the human D3 dopamine receptor; max response, negative = inhibition, %; hit rate 2.5% among 360,000; AID 652054; D3R cells, DiscoveRx beta-arrestin luminescence, antagonist mode; active compounds read low; P35462; in the data active = max response below about -50%; inconclusive = no clear call, values can overlap the other calls; note: % is set by controls: 0 for no effect and ±100 for the full control effect
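Cells plated overnight at 1500 cells/well, then exposed to library compounds with dopamine controls for 90 minutes at 37 degrees C. DiscoveRx reagent added for 30–60 minutes at room temperature; luminescence read, quantitative HTS format.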
ClpP mod: qHTS Assay for Activators of ClpP; hit rate 1.9% among 340,000; Potency, µM (highest dose often 57.5 µM), for the others: top-dose activity change, negative = active; AID 651965, 2013; purified B. subtilis ClpP, FRET peptide cleavage, 20 min; ATP-dependent Clp protease proteolytic subunit (Bacillus subtilis (strain 168)), P80244; active = well fitted falling curve with a large enough effect; inconclusive = small, poorly fitted or top-dose-only effect; inactive = no such curve, though single readings can be large or run the other way; note: potency is the fitted concentration of half-maximal effect; the source files actives as falling curves though it sought activators and does not explain the sign; nearly all actives have a fitted effect of over 65% in size
Target sequence (P80244 whole entry, looked up): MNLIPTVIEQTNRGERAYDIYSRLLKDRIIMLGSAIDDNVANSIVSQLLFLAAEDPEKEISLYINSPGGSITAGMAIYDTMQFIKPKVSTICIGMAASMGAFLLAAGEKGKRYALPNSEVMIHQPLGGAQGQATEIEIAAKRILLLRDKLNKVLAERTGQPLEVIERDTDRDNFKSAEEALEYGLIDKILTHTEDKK
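Purified B. subtilis ClpP, 10 microg/mL final in Tris/HCl pH8 with KCl, BSA, glycerol and Tween-20, cleaved an Abz/nitrotyrosine-quenched decapeptide. Fluorescence (ex 320, em 430) was read at 0 and 20 min at room temperature. Delta was normalized to 5.8 microM ADEP and DMSO/no-enzyme controls.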
HEK293 tox: cytotoxicity counter-screen for GLP-1 receptor inverse agonists. HEK293 cAMP-luciferase reporter cells, luminescence, 24 h. Potency, µM (top dose mostly 38.3 µM), without a hit: top-dose activity change, negative = inhibition, actives largely listed as inhibitors. hit rate 0.13% among 410,000;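 note: loss of luciferase light is scored as toxicity; potency is the fitted concentration of half-maximal effect; % is set by controls: 0 for no effect and ±100 for the full control effect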
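Quantitative HTS format, 1536 wells, 200 cells/uL seeded. Compounds: 23 nL, 24 h, 37 °C. Detection: luciferase reagent, luminescence at 12 min RT; decreased signal taken as cytotoxic.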
Active calls of the source: *; ? = inconclusive; / = no result given; ! = not active in a repeat. Unless noted, calls come from the whole dose curve; as a rule, active = well fitted curve in the direction sought with a large enough effect; inconclusive = small, poorly fitted or top-dose-only effect, or another doubt; inactive = no such curve, though single readings can be large; an effect the other way counts as inactive or inconclusive.

SMILES | DRD3 agonist | GLP-1R agonist | GLP1R inv ag | D3 antag | ClpP mod | HEK293 tox
CC(NC(=O)COC(=O)C1=NN(c2ccccc2)C(=O)CC1)c1ccccc1 (centres undefined) | 4.4 | -5.9% | -0.3% | 7.7 | -0.4% | -3.3%
Cc1cccc(S(=O)(=O)c2cn(C)c3cc(N4CCC(C)CC4)c(F)cc3c2=O)c1 | -18.8 | / | 1.9% | / | -7.1% | -1.5%
CCOCCCN1C(=O)c2[nH]nc(-c3ccccc3O)c2C1c1ccc(CC)cc1 (centres undefined) | -6.9 | / | ? | / | -2.4% | -24.3%
CCCCCCCCCCCCCCCC(=O)OC[C@H](O)[C@H]1OC(=O)C(O)=C1O | -15.1 | / | / | / | / | /
Cc1ccccc1OCC(=O)N/N=C/c1ccc(N(C)C)cc1 | -5.0 | -0.2% | -28.4% | 0.7 | / | -8.4%
CCc1nnc(NC(=O)CSc2nc(-c3ccc(F)cc3)cc(-c3ccccc3)c2C#N)s1 | 0.6 | 5.7% | -9.9% | -4.1 | -13.7% | 7.0%
COc1ccc(S(=O)(=O)Nc2ccc(NC(C)=O)cc2)cc1Cl | -2.5 | 3.2% | 13.3% | 6.1 | / | 5.4%
CCc1ccc(N(C(=O)c2ccco2)C(C(=O)NC2CCCC2)c2ccco2)cc1 (centres undefined) | -3.0 | -3.4% | 10µM* | ? | -1.3% | -19.8%
CN(C)C(=O)CSc1nnc(-c2cc(-c3cccs3)nc3ccccc23)o1 | 8.2 | 7.4% | 24.1% | 19.8 | 25.1µM* | 25.3%
O=C(OCc1ccccc1)c1cccc(-c2nnc(-c3ccccc3)o2)c1 | 37.9* | -18.5% | 6.7% | 25.2 | 35.5µM* | -4.9%
Nn1c(CN2CCCCC2)nc2ccccc2c1=O | -12.5 | -5.4% | -5.1% | -91.4* | -1.1% | -9.0%
COC(CNC(=O)c1c[nH]c2ccc(S(=O)(=O)N3CCC4(CC3)OCCO4)cc2c1=O)OC | 4.3 | 2.5% | 16.1% | 20.6 | 22.4µM* | 15.2%
COc1ccccc1C(NC(=O)C1CCN(CCc2ccc(Br)cc2)CC1)c1ccccn1 (centres undefined) | -13.8 | -5.1% | ? | ? | 0.5% | 1.9%
CCCn1c(=O)c(-c2nc3ccccc3[nH]2)c(O)c2ccccc21 | 8.0 | 1.5% | 17.1% | -6.2 | ? | 3.7%
NC(=O)c1csc(CCNC(=O)c2ccccc2)n1 | 6.5 | -5.1% | 12.7% | 4.4 | -0.7% | 5.8%
O=C(NNC1=C(C(=O)C(F)(F)F)CCC1)c1ccccc1O | -2.3 | -0.9% | 2.82µM* | ? | -15.9% | 4.4%
CC(C)(C)CNC(=O)C1(C)CCN1C(=O)C1(c2ccccc2)CC1 (centres undefined) | -6.0 | -6.1% | -7.5% | 0.0 | 0.7% | 7.8%
Nc1cc(C(=O)OCC(=O)NC(c2ccccc2)c2ccccc2)ccc1Cl | 13.8 | -23.0% | 15.3% | -22.6 | 25.1µM* | -6.9%
CCCc1ccc(OCC(O)CN2CCN(c3ccccn3)CC2)cc1 (centres undefined) | 62.4* | -0.2% | ? | -17.5 | -3.9% | -21.5%
CCOc1ncccc1C(=O)N1CCN(c2cc(Cl)ccc2C)CC1 | 1.7 | ? | 1µM* | 1.2 | / | -11.1%
Cc1cc(SCC(=O)N/N=C/c2ccc(O)cc2O)c(C)cc1Br | 10.2 | -7.1% | 7.94µM* | 26.8 | 2.4% | -18.4%
O=C(Nc1ccccc1)C1=C[C@H](c2csc3ccccc23)C[C@H](OCc2ccc(CO)cc2)O1 | 36.3* | -8.8% | 10µM* | 3.7 | -2.6% | -16.8%
O=C(Nc1ccc2c(c1)C(=O)N(CC1CCCO1)C2=O)c1ccccc1Br (centres undefined) | -11.0 | 8.8% | 0.0% | 8.3 | 22.4µM* | 4.5%
Cc1sc2ncnc(N3CCC(C(=O)Nc4cc(Cl)ccc4Cl)CC3)c2c1C | 42.1* | -4.4% | 10µM* | 32.5 | -4.7% | -17.3%
CCNC(=O)C1CCCN(C(=O)Cc2ccc3ccccc3c2)CC1 (centres undefined) | -1.7 | -4.1% | 27.6% | ? | 0.4% | 3.1%
SMILES | DRD3 agonist | GLP-1R agonist | GLP1R inv ag | D3 antag | ClpP mod | HEK293 tox
COc1ccc(C(=O)C2CCCN(Cc3ccc(NC(C)=O)cc3)C2)cc1OC (centres undefined) | -8.0 | 9.5% | -12.0% | -19.5 | -6.2% | -0.5%
CCOc1ccc(CCn2c(-c3ccco3)nc3ccccc3c2=O)cc1OCC | 35.9* | -2.3% | 0.0% | 28.1 | -6.0% | -24.8%
Clc1cccc(OCCCN2CCCC2)c1Cl | 1.4 | -7.1% | -16.7% | -98.8* | -2.4% | 5.1%
Cc1ccc(S(=O)(=O)N2CCOCC2)cc1C(=O)NC1CCN(Cc2ccccc2)CC1 | -17.7 | -6.3% | 11.7% | 6.9 | 1.0% | 5.3%
CN(C)CCC(=O)N1c2ccccc2Sc2ccc(C(F)(F)F)cc21 | -14.6 | 6.3% | ? | ? | 0.5% | -8.7%
C=CCNC(=S)N1CCN(c2ncc(C(F)(F)F)cc2Cl)CC1 | -4.0 | 17.9% | 8.91µM* | -26.3 | / | -10.3%
Cc1nn(-c2ccccc2)c2[nH]c(=O)c(CNc3ccc4c(c3)OCCO4)cc12 | -0.4 | -1.0% | -16.7% | -25.1 | 0.7% | 27.5%
Cc1ccc(-n2c(CCC(=O)O)ccc2-c2cccs2)cc1C | -7.0 | -1.1% | -1.5% | ? | 11.2µM*! | 6.6%
C=C(C)CNC(=S)NNC(=O)CCn1c2cc(Cl)ccc2c2ccc(Cl)cc21 | 3.7 | -12.1% | 11.2µM* | 21.0 | -0.7% | -7.6%
CCOC(=O)C1(CCOc2ccccc2)CCN(Cc2cccc(F)c2)CC1 | -27.1 | -6.0% | ? | -52.6* | -3.4% | -13.5%
O=C1CSC(c2cn(-c3ccccc3)nc2-c2cc3ccccc3o2)N1Cc1ccccc1 (centres undefined) | 6.7 | -1.4% | ? | 4.5 | 0.7% | 10.1%
O=Cc1cc(Cl)ccc1OCCN1CCC(Cc2ccccc2)CC1 | -23.4 | 12.0% | ? | ? | / | ?
OC(c1ccc(F)c(F)c1)c1nc(-c2ccccc2)cs1 (centres undefined) | -6.7 | -4.9% | -28.5% | 0.0 | -2.4% | -9.8%
Cc1ccc(N(C(=O)c2nsc(Cl)c2Cl)C(C(=O)NC2CCCC2)c2ccc(O)cc2)cc1C (centres undefined) | -31.1 | 4.7% | ? | -51.9* | ? | -0.7%
Cc1ccc(NC(=O)c2cc(S(=O)(=O)NCCc3ccc(Cl)cc3)ccc2F)cc1 | -2.3 | / | 11.2µM* | / | -4.3% | -14.2%
OCCN1CCN(c2cc(-c3ccccc3)c3ccccc3n2)CC1 | -10.9 | 0.6% | ? | -80.7* | -3.3% | -9.9%
COc1ccc(/C=C/CN2CCCC(CCC(=O)NCc3ccc(F)c(F)c3)C2)cc1 (centres undefined) | -32.2 | 12.0% | ? | -55.4* | / | -0.6%
O=C(NCCC1=CCCCC1)c1ccc2c(c1)N(Cc1ccc(Cl)cc1)C(=O)c1ccccc1S2(=O)=O | 2.4 | -2.7% | ? | / | -15.5% | -9.1%
Cc1cccc(N2CCN(C(=O)CC(NC(=O)c3ccccc3)c3ccccc3)CC2C)c1 (centres undefined) | 5.2 | -19.3% | ? | -16.5 | 0.7% | -9.8%
CCc1cccc(C)c1NC(=O)c1cc(S(=O)(=O)NCc2ccccc2Cl)ccc1F | -23.2 | / | ? | / | -2.6% | -6.3%
Cc1csc(NC(=O)c2ccccc2O)n1 | -2.3 | 4.1% | 6.1% | ? | 28.2µM* | 18.5%
COc1cc(NC(=O)C/C(C)=N/NC(=O)c2cccc(O)c2)c(OC)cc1Cl | -16.9 | 3.4% | 0.0% | -50.7* | -6.8% | 12.6%
C=CCn1c(C)cc(C(=O)CSc2nc3ccccc3c(=O)[nH]2)c1C | 8.6 | -8.2% | 2.5% | -62.2* | 0.3% | -15.4%
Cc1nn(-c2ccccc2)c2sc(C(=O)Nc3cccc(O)c3)cc12 | 18.5 | / | ? | / | -6.5% | -30.3%
COc1ccc(OCCCC(=O)Nc2cccnc2)cc1 | 8.9 | -5.7% | 0.0% | -90.1* | 1.3% | 10.1%
